Results from PubChem BioAssay AID577 (University of Pittsburgh Molecular Library Screening Center, 2007).
Out of some 65,000 compounds screened, about 120 (0.18%) were called active. No stated cut-off is given here; in the data, active means z-score below about -3; inactive means the rest. The list comes from a sample in which actives are over-represented; it also holds similar structures and randomly drawn compounds.

biological target: Genome polyprotein (West Nile virus) (UniProt P06935); test: West Nile NS2B-NS3 proteinase blockers – biochemical, fluorogenic substrate, primary screen (AID 577); details: WNV NS2B-NS3 protease, fluorogenic substrate Ex360/Em465; active compounds read low
Sequence (P06935 1371-1501 limits assumed): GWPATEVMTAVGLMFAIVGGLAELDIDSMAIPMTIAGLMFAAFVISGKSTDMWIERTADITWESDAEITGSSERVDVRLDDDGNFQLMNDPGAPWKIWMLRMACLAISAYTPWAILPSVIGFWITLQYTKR
Sequence (P06935 1502-1679 limits assumed): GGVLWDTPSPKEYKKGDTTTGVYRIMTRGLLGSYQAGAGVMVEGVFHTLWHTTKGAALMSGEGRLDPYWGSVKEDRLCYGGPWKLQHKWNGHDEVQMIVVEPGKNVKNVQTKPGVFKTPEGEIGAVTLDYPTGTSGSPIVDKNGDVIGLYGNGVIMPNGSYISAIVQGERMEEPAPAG

z-score, inactive:
O=C(CC1OC(=O)c2ccccc21)NC1CCCCC1 (centres undefined) -0.53, NS(=O)(=O)c1cc2c(cc1Cl)NC(C(Cl)Cl)NS2(=O)=O (centres undefined) 1.86, Cc1cc(N2C(=O)C(=O)/C(=C(/O)c3ccc(Cl)cc3)C2c2cccc(Br)c2)no1 (centres undefined) 0.05, C=CCOc1ccc(/C=N/n2cncn2)cc1OC 1.7, CCOC(=O)N1CCC(NC(=O)C(C)n2c3ccccc3c3cnn(C)c(=O)c32)CC1 (centres undefined) -0.72, O=C(Nc1nnc(-c2ccc(Cl)cc2)o1)c1ccccc1Br 2.56, O=C(c1ccco1)N(Cc1nc2ccccc2c(=O)[nH]1)C1CCCC1 -1.19, O=C(NCc1ccco1)C1CCCN(S(=O)(=O)c2cnc[nH]2)C1 (centres undefined) 0.15, O=C(Nc1ccon1)c1sc2ccccc2c1Cl 1.15, COc1ccccc1CNC(=O)CCn1c(=O)sc2ccccc21 0.34, Brc1cnc(N2CCCC2)nc1N1CCCCC1 -0.6, CN1CCN(C(=O)c2ccc(NS(=O)(=O)c3ccccc3)cc2)CC1 0.73, O=C(COc1ncnc2ccccc12)NC(=O)NCc1ccccc1 0.88, O=C(Cc1c(F)cccc1Cl)N1CCN(C(=O)c2ccco2)CC1 0.71, Cc1cc(N2CCCC2=O)cc(C)c1S(N)(=O)=O 0.56, Cn1cccc1Cc1nnc(SCC(=O)NCCc2ccccc2)n1-c1ccc(F)cc1 -0.68, CCOC(=O)C1CCCN(C(=O)c2ccc(CS(=O)(=O)c3ccc(Br)cc3)o2)C1 (centres undefined) -0.97, CCOC(=O)c1sc(NC(=O)C(CC)Sc2nccn2C)nc1C (centres undefined) 0.77, O=C(O)C1OC(C(=O)O)C2C1C(F)(F)C2(F)F (centres undefined) 1.24, COc1ccc(CC(=O)Nc2ccc(-c3nnc(-c4ccc(C)cc4)o3)cc2)cc1 0.17, CCOc1ccccc1NC(=O)CCc1ccc(C)o1 -0.55, Cc1ccc(F)cc1NC(=O)c1cccc(N(C)C)c1 -0.19, O=C(NCC1CCCO1)C(C(=O)c1ccccc1)n1cc(Cl)ccc1=O (centres undefined) -0.94, Cc1cccc(N2CC(C)Cn3c2nc2c3c(=O)n(CC(=O)OCc3ccccc3)c(=O)n2C)c1 (centres undefined) -0.58, CCCOc1ccc(NC(=O)C2CCCNC2=O)cc1 (centres undefined) 0.11, CC(=O)N1CC2(C)CN(C(C)=O)CC(C)(C1)C2=O -0.17, CCSC1(SCC)N=C(N)C2(C#N)C(c3ccccc3)NC(C)=CC12C#N (centres undefined) -1.23, O=c1c2c(nc3n1CCCCC3)sc1c(O)cccc12 -0.99, c1ccc(-c2cc(-c3nnc4sc(-c5ccccn5)nn34)[nH]n2)cc1 -1.41, CC(C)n1c(C(O)c2ccccc2)nc2ccccc21 (centres undefined) -1.05, CCOC(=O)N1CCN(CC(=O)c2ccc3c(c2)CCN3)CC1 -0.8, COc1ccc(-n2c(SCC(=O)Nc3ccc4c(c3)OCO4)nnc2C(C)N2CCCCC2)cc1 (centres undefined) -0.67, CC(=O)Nc1cccc2c1[n+]([O-])c(C)c(C)[n+]2[O-] 1.06, CCOc1ccc(OCC)c(NC(=O)CSc2nnc(Cn3cnc4ccccc43)n2C)c1 1.68, Cc1cc2nc(-c3ccc(NC(=O)c4cccnc4)cc3)oc2cc1C -0.13, CCOC(=O)Cn1c(CN(Cc2ccccc2)Cc2ccccc2)nc2c1c(=O)[nH]c(=O)n2C 1.45, Cc1noc(C)c1COC(=O)Cn1c(C)nc2ccccc21 -1.33, CC(=NCc1ccco1)C1=C(O)c2ccccc2C1=O 0.81, O=C(c1cccc(S(=O)(=O)N2CCOCC2)c1)N1CCOCC1 -0.56, CCCCc1nc2ccccc2c(NC(=O)CN2CCN(C)CC2)c1CCC -1.27, CCC(C)n1[nH]c(=O)c2c(C)cc(C)nc21 (centres undefined) 0.11, COc1ccc(CCNC(=O)CSc2nnc(-c3cccc(F)c3)o2)cc1OC 0.62, c1ccc(CCC2=NCCn3cccc32)cc1 -0.03, CC1CCN(Cc2nc3c(c(=O)n(C)c(=O)n3C)n2Cc2cccc3ccccc23)CC1 -0.71, O=C(CC1(O)C(=O)N(CN2CCOCC2)c2ccccc21)c1ccccc1 (centres undefined) 2.57, COc1ccc(CC(NC(C)=O)C(=O)NC2CCN(C(=O)Nc3ccc(C#N)cc3)CC2)cc1OC (centres undefined) -0.8, Cc1cc(NC(=O)CCC(=O)N(c2cccc(F)c2)C(C(=O)NC2CCCC2)c2ccncc2)no1 (centres undefined) 1.41, CC(C)Cn1c(CN(Cc2ccccc2)Cc2ccccc2)nc2c1c(=O)n(C)c(=O)n2C 0.14, c1ccc(-c2noc(-c3cccs3)n2)nc1 -0.18, C=C(C)COc1ccc(-c2n[nH]c(C)c2-c2ccccc2OC)c(O)c1 0.16, CCOC(=O)c1sc(=S)n2c1[nH]c(=O)c1ccc(C(=O)OC)cc12 0.38, CCn1c(SCCC(C)C)nnc1-c1c[nH]c2ccccc12 -0.65, Cc1ccc(CNC(=O)CCCNC(=O)c2ccc(Cl)cc2)n1C 0.2, CCOC1CCCCC1NS(=O)(=O)c1ccc(Cl)cc1 (centres undefined) -0.25, CCCN(CCC)CCNC(=O)c1cc2c(C)nc3ccccc3c2o1 0.99, O=C(COc1ccc(Cl)cc1)Nc1ccccc1CO 1.62, O=C(CN1C(=O)COc2ccccc21)Nc1ccc(F)cc1 1.4, CC(C(=O)N1CCOCC1)N1c2cccc3cccc(c23)S1(=O)=O (centres undefined) -0.43, CC(=O)c1ccc(NC(=O)N[C@@H](Cc2ccccc2)C(=O)O)cc1 1.38
